# Screening results as filed in PubChem BioAssay.
# Hck-Nef inh – inhibitors of Nef-activated human Hck kinase, primary screen, biochemical, Z-Lyte FRET, 384-well, Hck-YEEI; Tyrosine-protein kinase HCK (Homo sapiens), P08631; Recombinant Hck-YEEI plus Nef, Z-Lyte FRET kinase assay; inhibition, % at 20 µM; hit rate 0.68% among 220,000; AID 463187, 2010;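 active = Hck-Nef kinase inhibition above about 50%, limit read from the data; inactive = inhibition below that limit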;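 note: 0% = DMSO with Hck plus Nef and 100% = Hck alone without Nef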
# Mcl1 Bid PPI – Mcl-1/Bid binding inhibitors, primary screen, biochemical, TR-FRET, 1536-well; Induced myeloid leukemia cell differentiation protein Mcl-1 (Homo sapiens), Q07820; TR-FRET Mcl-1/Bid-Dy647 peptide binding; inhibition, % at 21.7 µM; hit rate 0.97% among 220,000;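 active = compounds that cut the binding signal by more than half at the single screening dose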;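 note: His-tagged Mcl-1 with europium anti-His antibody binding Bid BH3 peptide; 0% = Mcl-1 plus peptide wells and 100% = peptide-only wells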
# Target sequence (Q07820 whole entry, looked up): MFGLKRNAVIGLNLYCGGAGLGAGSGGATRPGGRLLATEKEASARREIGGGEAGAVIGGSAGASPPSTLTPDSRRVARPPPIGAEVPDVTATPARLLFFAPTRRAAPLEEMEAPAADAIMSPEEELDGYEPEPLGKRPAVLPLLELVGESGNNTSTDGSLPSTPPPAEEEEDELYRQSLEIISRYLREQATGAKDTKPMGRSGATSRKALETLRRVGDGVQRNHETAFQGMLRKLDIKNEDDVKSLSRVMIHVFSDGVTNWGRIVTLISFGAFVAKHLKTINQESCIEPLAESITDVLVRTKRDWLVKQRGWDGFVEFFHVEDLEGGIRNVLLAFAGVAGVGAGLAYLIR
# Mcl-1 Bim block – inhibitors of Bim peptide binding to Mcl-1, primary screen, biochemical, bead-based flow cytometry, multiplex; AID 1009, 2008; hit rate 0.1% among 190,000; inhibition, % at 10 µM; Bim peptide-Mcl-1 binding; Induced myeloid leukemia cell differentiation protein Mcl-1 (Homo sapiens), Q07820; in the data active = inhibition above about 40%;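 note: 0% = no compound tracer wells and 100% = peptide blocker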
# 14-3-3 Bad PPI – inhibitors of 14-3-3 zeta/Bad binding, primary screen, biochemical, TR-FRET, bovine 14-3-3 zeta; 14-3-3 protein zeta/delta (Bos taurus), P63103; TR-FRET 14-3-3zeta/Dy647-pBad peptide displacement, 1 h; inhibition, % at 21.7 µM; hit rate 0.71% among 220,000;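 active = inhibition above about 70%, limit read from the data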;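 note: 0% = full 14-3-3 plus peptide FRET controls and 100% = background without 14-3-3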
# Target sequence (P63103 whole entry, looked up): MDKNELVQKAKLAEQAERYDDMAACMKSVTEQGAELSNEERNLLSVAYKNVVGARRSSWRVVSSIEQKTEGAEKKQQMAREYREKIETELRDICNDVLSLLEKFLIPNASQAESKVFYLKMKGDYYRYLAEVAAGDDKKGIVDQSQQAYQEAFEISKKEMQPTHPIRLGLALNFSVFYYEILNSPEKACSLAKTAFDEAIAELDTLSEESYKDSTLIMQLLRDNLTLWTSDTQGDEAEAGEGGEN
# Mcl1-Noxa inh – Mcl-1/Noxa binding inhibitors, primary screen, biochemical, TR-FRET, 1536-well; TR-FRET Mcl-1/Noxa peptide binding, 2 h; inhibition, % at 21.7 µM; hit rate 1.5% among 220,000; AID 1022, 2008;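 active = compounds that cut the protein-peptide binding signal by more than 50% relative to plate controls in a single-dose test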;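 note: His-tagged Mcl-1 with rhodamine Noxa BH3 peptide and terbium anti-His antibody; 0% = Mcl-1 plus Noxa peptide wells and 100% = peptide-only wells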
# Pf gametocyte – late stage P. falciparum gametocyte viability inhibitors, primary screen, ATP luminescence, HTS. P. falciparum stage V gametocytes, 24 h. inhibition, % at 10.9 µM. hit rate 0.065% among 150,000;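 active = inhibition above the mean plus 3 SD of compounds within the control limits, set per campaign, cut at about 38% in these data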;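 note: 0% = DMSO wells and 100% = medium only without gametocytes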
# An asterisk follows results filed as active; · = no result shown. A selection: hits, their analogues and other compounds. The true share with any hit is near 2.9%.
SMILES,Hck-Nef inh,Mcl1 Bid PPI,Mcl-1 Bim block,14-3-3 Bad PPI,Mcl1-Noxa inh,Pf gametocyte
O=C1C(Cc2cccc([N+](=O)[O-])c2)S/C(=N/N=C/c2ccco2)N1c1ccccc1 (centres undefined),3,-33,-4,-15,20,12
Nc1ccc2nc(-c3ccccc3)sc2c1,20,-10,-2,5,-6,-23
Brc1cccc2sc(N3CCN(c4ccccc4)CC3)nc12,-25,-21,-1,87*,7,0
Clc1ccc(COn2ccnc2)cc1Cl,-6,-15,1,-4,26,19
Cc1ccc(C(=O)Nc2cccc(C(F)(F)F)c2)cc1NC(=O)c1c[nH]c2cc(C(F)(F)F)ccc2c1=O,·,·,·,·,·,-13
N/N=C/C(=N\Nc1ccc(Cl)cc1)C(=O)c1ccncc1,23,-26,·,10,28,45*
S=C(NC1CCCCC1)N1CCc2[nH]c3ccccc3c2C1,10,-39,·,0,-4,-2
COc1cc(/C=C/C(=O)O)ccc1S(=O)(=O)N1CCCc2ccccc21,8,3,0,2,12,·
Cc1c(Oc2ccc(C(F)(F)F)cc2[N+](=O)[O-])ccc2c3c(c(=O)oc12)CCC3,6,-12,-5,0,-10,17
CCN1CCN(C(c2cc(OC)ccc2OC)c2nnnn2Cc2ccccc2)CC1 (centres undefined),1,-19,2,79*,29,-15
CCOC(=O)N1CCN(Cc2ccccc2Cl)CC1,0,-13,-1,75*,1,-13
CCCCCc1nc2c(=O)[nH]c3ccccc3c2o1,-1,-19,0,4,77*,·
CCOc1ccc(NC(=O)Cn2sc3nc(C)cc(C)c3c2=O)cc1,-136,-117,·,6,51*,·
CC(C)(C)c1ccc(C(=O)N2CCC(C(=O)NCc3ccncc3)CC2)cc1,0,2,-10,12,6,·
O=C(/C=C/c1ccc(Br)cc1)N1CCN(c2cccc(C(F)(F)F)c2)CC1,1,61*,-2,-1,-4,·
COc1ccc(CCNc2ncnc3sccc23)cc1OC,22,-15,-1,-16,19,-8
O=C(NCc1cccnc1)/C(=C\c1ccc(-c2ccc(Cl)c(Cl)c2)o1)S(=O)(=O)c1ccccc1,2,55*,-5,-6,40,15
CCOc1ncccc1C(=O)N1CCN(c2cccc(C)c2C)CC1,-9,-14,-3,88*,7,1
O=C(Nc1ccc(C(=O)N2CCOCC2)cc1)c1cc(-c2cccnc2)nc2ccc(Cl)cc12,-1,-12,0,-5,22,9
CCN(CC)c1ccc2cc(C#N)c(=O)oc2c1,14,-10,0,6,28,23
CC(C)N1CCc2c(sc(NC(=O)c3nc4ccccc4s3)c2C(N)=O)C1,24,-44,-2,-11,21,-25
Cc1cccc(/C=C/C(=O)c2ccc(NC3=NCCCS3)cc2)c1,1,27,-4,1,88*,-10
COc1ccc(CCNc2ncnc3c2oc2ccccc23)cc1OC,1,-15,-2,85*,34,·
COc1ccc2oc(=O)c(/C(C)=N/Nc3nc(-c4cc(C)ccc4C)cs3)cc2c1,-4,-18,-4,-9,-13,·
CCOC(=O)C1CCCN(C(=O)COc2ccccc2O)C1 (centres undefined),0,-28,0,2,-10,·
SMILES,Hck-Nef inh,Mcl1 Bid PPI,Mcl-1 Bim block,14-3-3 Bad PPI,Mcl1-Noxa inh,Pf gametocyte
Cc1nn(Cc2ccc(Cl)cc2)c(C)c1NC(=O)CSc1nc2c(c(C(F)(F)F)n1)CCc1ccccc1-2,21,42,0,35,-10,-23
Cc1cccc(N2CCN(C(=O)Cn3sc4nc(C)cc(C)c4c3=O)CC2C)c1 (centres undefined),1,-52,-4,-7,59*,·
O=C(CCC(=O)OC(C(=O)c1ccccc1)c1ccccc1)Nc1ccccc1 (centres undefined),-2,7,1,87*,-6,-20
CCOc1cc(C(=O)NC(C)CC)cc(OCC)c1OCC (centres undefined),1,-19,3,-9,-4,-14
O=c1c2ccccc2nc(/C=C/c2ccccc2)n1CCc1ccccc1,4,12,-4,0,5,14
O=C1NC(=S)S/C1=C1\Sc2ccccc2N1CCCS(=O)(=O)O,2,5,-5,10,74*,-12
O=C(c1ccccc1)c1cc2ccc(O)cc2oc1=O,69*,-28,0,-3,16,0
O=[N+]([O-])c1ccccc1CN1CCN(S(=O)(=O)c2ccccc2)CC1,·,·,·,·,·,-4
C=CCNc1nc(N)c(C(=C(C#N)C#N)c2ccc(Br)cc2)s1,18,-13,12,-22,-1,-19
O=C(N/N=C\c1c(O)ccc2ccccc12)c1ccc(Cn2cccn2)o1,-4,-70,0,-18,51*,-18
COc1ccc(NC(=O)COC(=O)c2ccc(Cl)c(S(N)(=O)=O)c2)c([N+](=O)[O-])c1,4,-13,·,-5,53*,-2
CCCn1c(C(C)NC(=O)c2ccccc2)nc2ccccc21 (centres undefined),1,2,·,-6,-1,·
COc1ccc(-n2c(O)c(C=Nc3ccccc3)c3ccccc3c2=O)cc1,20,23,-5,64,7,-12
Cc1nn(Cc2ccc(F)cc2)c2sc(C(=O)Nc3ccc(N4CCOCC4)cc3N3CCOCC3)cc12,18,-62,-5,4,76*,·
c1ccc2c(c1)nc1sccn12,2,-7,-1,-11,20,-60
CCOC(=O)c1cc(-c2ccccc2)sc1NC(=O)COC(=O)c1ccc(Cl)c(S(N)(=O)=O)c1,1,19,3,10,14,·
